From PubChem BioAssay
This is a sample that favours compounds with a hit; in the whole collection about 6% have one here.
D1 antagonist: Antagonist of Human D 1 Dopamine Receptor: qHTS | 3.2% of 360,000 active | D(1A) dopamine receptor (Homo sapiens), P21728 | activity change, negative = inhibition, % at 10 µM | HEK293 TREx D1 cells, calcium flux, dopamine EC80; stronger effect = lower value; in the data active means activity change below about -30%; further: on the % scale 0 is the no-effect control and ±100 the full control effect
Target sequence (P21728 whole entry, looked up): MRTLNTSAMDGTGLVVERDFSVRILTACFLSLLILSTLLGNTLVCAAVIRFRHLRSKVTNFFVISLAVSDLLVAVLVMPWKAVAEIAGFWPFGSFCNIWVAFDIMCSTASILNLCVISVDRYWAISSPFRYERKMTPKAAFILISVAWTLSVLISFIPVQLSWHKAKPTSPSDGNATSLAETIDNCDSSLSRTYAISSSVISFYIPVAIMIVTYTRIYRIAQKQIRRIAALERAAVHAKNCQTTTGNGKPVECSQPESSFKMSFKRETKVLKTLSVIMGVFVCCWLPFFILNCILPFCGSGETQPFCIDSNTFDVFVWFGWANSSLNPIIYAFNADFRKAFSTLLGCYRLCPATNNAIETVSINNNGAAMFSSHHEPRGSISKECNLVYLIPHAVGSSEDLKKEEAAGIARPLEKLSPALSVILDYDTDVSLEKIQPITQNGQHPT
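Tetracycline-induced HEK293 T-REx cells with force-coupled D1 receptor were loaded with a no-wash calcium dye. Compound was added after a 10 s baseline and read kinetically for 180 s; EC80 dopamine was then added and calcium flux followed another 180 s.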
D1 ag: Allosteric Agonists of the Human D1 Dopamine Receptor: qHTS | D(1A) dopamine receptor (Homo sapiens), P21728 | HEK293 T-REx D1 cells, calcium flux, agonist mode | activation, % at 2 µM | 1% of 360,000 active; in the data active means activation above about 30%; further: 0% is about no effect
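Inducible HEK293 T-REx D1 cells, force-coupled to calcium signalling, were plated at 4000 cells/well with tetracycline and held overnight at 30 C. After no-wash calcium dye loading, compound-evoked calcium rise over 180 s flagged agonists.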
D3 ag: qHTS of D3 Dopamine Receptor Agonist: qHTS; D(3) dopamine receptor (Homo sapiens), P35462; D3R DiscoveRx beta-arrestin cells, luminescence, 90 min; max activation, %; 0.58% of 410,000 active; AID 652048, 2013; in the data active means max activation above about 30%; further: 0% is about no effect
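Cells at 1500/well, incubated overnight, then treated with pinned compounds (dopamine as control) for 90 min at 37 degrees C. DiscoveRx reagent added for 30 - 60 minutes at room temperature; luminescence read.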
D1 PAM: Potentiators of Human D1 Dopamine Receptor: qHTS; D(1A) dopamine receptor (Homo sapiens), P21728; HEK293 TREx D1 cells, calcium flux, dopamine EC20 potentiation; potentiation, % at 10 µM; 0.036% of 360,000 active; in the data active means potentiation above about 30%; further: 0% is about no effect
DRD3 antagonist: qHTS of D3 Dopamine Receptor Antagonist: qHTS | AID 652054, 2013 | max response, negative = inhibition, % | 2.5% of 360,000 active | D(3) dopamine receptor (Homo sapiens), P35462 | D3R cells, DiscoveRx beta-arrestin luminescence, antagonist mode; stronger effect = lower value; in the data active means max response below about -50%; further: on the % scale 0 is the no-effect control and ±100 the full control effect
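Cells plated overnight at 1500 cells/well, then exposed to library compounds with dopamine controls for 90 minutes at 37 degrees C. DiscoveRx reagent added for 30–60 minutes at room temperature; luminescence read, quantitative HTS format.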
* marks the source's active call; other numbers are inactive results; nt = no result given.

SMILES | D1 antagonist | D1 ag | D3 ag | D1 PAM | DRD3 antagonist
O=C(NCCc1ccc(Cl)cc1)c1ccc(CSCc2ccccc2Cl)o1 | -20 | 31* | -13 | -2 | nt
CC(C)Cn1c(N)c(C(=O)CSc2nc3ccccc3c(=O)n2CCCN2CCOCC2)c(=O)n(C)c1=O | 1 | 0 | nt | 0 | nt
Cc1ccc(C)c(NC(=S)NCCSc2ccc(Cl)cc2)c1 | -28 | 11 | -7 | -7 | 0
Cc1cccnc1NC1CCCCC1 | -2 | 2 | -1 | -6 | -11
O=C1c2ccccc2S(=O)(=O)c2cc(N3CCN(c4ccccc4)CC3)ccc21 | nt | nt | 52* | nt | 78
CCOc1ccc(S(=O)(=O)NCCc2sc3nc(-c4ccc(C)cc4)nn3c2C)cc1 | nt | 16 | 10 | 0 | nt
O=C(Cn1c2[n+](c3ccc(C(F)(F)F)cc31)CCCCC2)c1cccc([N+](=O)[O-])c1 | -5 | 2 | -12 | 1 | -89*
CCOC(=O)N1CCN(CC(=O)Nc2cc(OC)c(OC)cc2C#N)CC1 | -10 | 1 | 5 | -3 | 1
CCN(C(=O)COc1ccc(F)cc1Br)c1c(N)n(Cc2ccccc2)c(=O)[nH]c1=O | -40* | 2 | 0 | -4 | 42
O=[N+]([O-])c1ccc(O)c(C2=NNC(c3ccccc3F)C2)c1 (stereo unspecified) | -33* | 14 | -47 | 0 | -121*
Cc1ccccc1-c1nc(CN2CCC(C(=O)NCc3ccc(F)cc3)CC2)c(C)o1 | -9 | 41* | -6 | -3 | nt
Cc1ccc(NS(=O)(=O)c2ccc3nc(-c4ccccc4)[nH]c3c2)c(Cl)c1 | -17 | 15 | 8 | -5 | nt
O=C(CSc1nc2ccccc2c(=O)[nH]1)c1ccccc1 | 34 | 5 | -3 | -6 | -12
N#CC(C#N)=C/C=C(\Nc1ccc(Cl)cc1)c1ccc(Cl)cc1 | -28 | 79* | -11 | -10 | 10
O=C(NC1CCCC1)c1ccc(CS(=O)(=O)Cc2ccccc2F)o1 | -42* | 2 | 0 | -1 | 6
COc1ccc(C(CNC(=O)c2ccco2)N2CCCCC2)cc1 (stereo unspecified) | -6 | 0 | -14 | -1 | -26
Cc1ccc(OCC(=O)Nc2c(C)nn(-c3ccccc3)c2C)c(Br)c1 | -37* | 15 | 14 | -4 | 2
O=C(NC1=C(Nc2ccc(Cl)cc2)C(=O)c2ccccc2C1=O)c1ccccc1 | 14 | 0 | 2 | 3 | -30
O=S(=O)(c1cc(Cl)ccc1Cl)n1cccn1 | -18 | 0 | 0 | 4 | 10
COc1ccc(-c2[nH]ncc2CN2CCC(C(=O)c3ccc(F)cc3)CC2)cc1 | 14 | 12 | -16 | -2 | -90*
O=C(NCCc1ccc(O)cc1)c1ccc(Cl)cc1 | -32* | 1 | 4 | -2 | 23
CCc1cc2c(NCCN3CCCCC3)ncnc2s1 | 18 | 4 | -11 | 1 | -86*
Cc1oc(-c2ccc(Cl)cc2)nc1CN1CCC(C(=O)N2CCN(Cc3ccccc3)CC2)CC1 | -68* | 33* | -6 | nt | -77*
Cc1ccc(C(=O)NCC(c2cccnc2)N2CCc3ccccc3C2)cc1C (stereo unspecified) | -31* | 3 | 3 | -3 | nt
Cc1ccccc1-c1noc(CSc2nnc(Cc3ccccc3)n2-c2ccc(F)cc2)n1 | 10 | 27 | 9 | 0 | nt
SMILES | D1 antagonist | D1 ag | D3 ag | D1 PAM | DRD3 antagonist
C(=Cc1cccnc1)c1ccncc1 | nt | nt | 14 | nt | 19
COc1ccc(C(=O)N2CCCC(C)(C(=O)NS(=O)(=O)C3CC3)C2)cc1 (stereo unspecified) | nt | nt | -13 | nt | -53*
CN(C)CCN(C(=O)c1ccc2ccccc2c1)c1nc2cc3c(cc2s1)OCCO3 | -4 | 3 | -29 | -6 | 0
Cc1ccc(N(C(=O)c2nsc(Cl)c2Cl)C(C(=O)NC2CCCC2)c2ccc(O)cc2)cc1C (stereo unspecified) | -19 | 2 | -31 | -4 | -52*
O=C(Cc1ccccc1)Nc1ccc(NC(=O)c2ccc(Br)cc2)cc1 | -10 | 3 | 2 | 6 | 20
Cc1cc(N2CCOCC2)n2ncc(-c3ccccc3)c2n1 | nt | -2 | 6 | -3 | -10
CC1CCCCC12NC(=O)N(CC(=O)NCCc1ccc(F)cc1)C2=O (stereo unspecified) | 0 | 0 | -1 | 2 | -19
CCN(CC)C(=S)NC(=O)c1cc(OC)c(OC)c(OC)c1 | 2 | -1 | 29 | 7 | -8
CC(C)(C)OC(=O)N(CCc1ccccc1)Cc1ccccc1OCc1cccc(NC(=O)C2CCCC2)c1 | nt | nt | -11 | nt | -50*
c1ccc2c(c1)ccc1ccccc12 | nt | nt | 0 | nt | -9
CCN1CCN(C(=O)c2ccc3c(c2)N(Cc2cccc(F)c2)C(=O)c2ccccc2S3)CC1 | -1 | 2 | -16 | -4 | nt
Cc1ccc(Cl)cc1N1CCN(C(=O)CCC(=O)Nc2ccc3nc(N4CCC(C)CC4)cc(C)c3c2)CC1 | -24 | 0 | -4 | -1 | nt
O=C(NC1CCCCC1)N1CCN(CCc2ccccc2)CC1 | 7 | 1 | -20 | -3 | -61*
C=CCNc1nc(C(=O)OCC(=O)c2ccc(Cl)cc2)cs1 | 12 | 7 | -12 | -1 | 3
COCCNC(=O)c1cc2sccc2n1C | -8 | 1 | -2 | -7 | -22
Cc1ccc(S(=O)(=O)NN=C(c2ccccc2)c2cccs2)cc1 | nt | nt | -12 | nt | 0
CCN(CC)CCn1c(=S)[nH]c2cc(C(=O)NCc3ccccc3Cl)ccc2c1=O | -17 | 1 | -10 | -5 | -24
CCc1sc(-c2c(C#N)c(N)nc3c2CCCCCC3)cc1[N+](=O)[O-] | 22 | 73* | -3 | 20 | 16
NC(=O)c1ccccc1NC(=O)Nc1cccc(Cl)c1 | -42* | 1 | 1 | -13 | -6
CC(C)(C)c1cc(C(=O)C[n+]2ccc(C(=O)NCCCO)cc2)cc(C(C)(C)C)c1O | 19 | 1 | 2 | -3 | -4
O=C(c1cccc(S(=O)(=O)N2CCc3ccccc32)c1)N1CCc2ccccc2C1 | -82* | 11 | -6 | nt | -11
CCN(CC)S(=O)(=O)c1ccc(NC2CCN(Cc3ccccc3)CC2)nc1 | -38* | 34* | -14 | -9 | -20
